Our source for the cell viability values is the supplement of paper PMC8699584.

For orientation: cell viability means a read-out of living cells in per cent, often relative to untreated cells.

Where “and” joins values, the source holds several entries; their conditions need not be identical. Equal entries are not always repeated. Structures can show the parent of a compound that is named as a salt. ± gives the standard deviation of the averaged measurements.

The test concerns Mv4-11. Nature of the test: cell viability relative to DMSO control (bortezomib = 0%); higher = less growth inhibition. The settings on record: 10 nM; 72 h. In short, it runs like this:
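Each plate's values were converted to percentages by linear regression, taking DMSO-treated cells as 100% and positive-control-treated cells as 0%. These plates were 384-well plates of 679 approved and investigational compounds at a single 10 nM dose, onto which acute myeloid leukemia cells were dispensed at 1000 cells per well in 50 µL for 72 h, in duplicate. Cell viability came from CellTiter-Glo luminescence on an EnVision reader.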
Take `Cc1ccc([N+](=O)[O-])cc1S(=O)(=O)N(C)/N=C/c1cnc2ccc(Br)cn12` [PIK-75 (hydrochloride)]: the cell viability worked out at 92.2 ± 7.8%.
For `COc1cc2ncnc(Nc3ccc(F)c(Cl)c3)c2cc1OCCCN1CCOCC1` [Gefitinib], the cell viability is 120 ± 1.4%.
Turning to `CC(C)n1cnc2c(NCc3ccccc3)nc(NCCCO)nc21` [Bohemine], the cell viability is 103 ± 13%.
In the case of `Oc1ccc(-c2nc(-c3ccc(F)cc3)c(-c3ccncc3)[nH]2)cc1`, the cell viability was 104% and 106%.
With `CCn1c(=O)c(-c2ccc(-c3cncs3)cc2Cl)cc2cnc(Nc3ccc(N4CCN(C)CC4)cc3)nc21`, the cell viability came to 111 ± 10%.
As for `COc1ccc(CCNCc2ccc(OCc3ccc(Cl)nc3)c(OC)c2)cc1OC` [SBE 13 hydrochloride], the cell viability was 107 ± 3%.
As for `CCN1CCN(c2ccc(Nc3cc(N(C)C(=O)Nc4c(Cl)c(OC)cc(OC)c4Cl)ncn3)cc2)CC1`, the figure is 106 ± 16%.
In the case of `Cc1ncc(CCCN(C)C)cc1Nc1ncc2c(n1)-c1ccc(C(F)(F)F)cc1NC(=S)C2` it was 108 ± 7.1%.
As for `CNC(=O)c1ccccc1Oc1nc(Nc2cc(OC)c(OC)c(OC)c2)ncc1Br`, the figure is 107 ± 11%; as for `CCN1CCN(Cc2ccc(Nc3ncc(F)c(-c4cc(F)c5nc(C)n(C(C)C)c5c4)n3)nc2)CC1`, 102% and 112%; as for `CN1CCN(CCOc2cc(OC3CCOCC3)c3c(Nc4c(Cl)ccc5c4OCO5)ncnc3c2)CC1` [Saracatinib (AZD0530)], 106 ± 6.2%.
In the case of `N#CC1(c2ccc(NC(=O)c3cccnc3NCc3ccncc3)cc2)CCCC1` [Apatinib], the cell viability was found to be 110 ± 1.5%.
As to `C=CC(=O)N1CCC(Oc2cc3c(Nc4ccc(Cl)c(Cl)c4F)ncnc3cc2OC)CC1` [Poziotinib (HM781-36B)], the cell viability came to 113 ± 10%.
Turning to `O=S(=O)(c1cccc2cnccc12)N1CCCNCC1` [Fasudil], the cell viability was 104 ± 9.1%.
With `CS(=O)(=O)c1ccc(-c2cnc(N)c(C(=O)Nc3ccccc3)n2)cc1`, the cell viability was 93.76 ± 0.24%.
Consider `Oc1c2ccccc2c2c3c(cccc13)N=N2`, for which the cell viability is 103% and 104%.
With `N#CC(=Cc1cc(Cl)cc(Cl)c1)c1cccnc1`, the cell viability stood at 108 ± 7.3%.
On to `COc1cc2ncnc(Oc3ccc(CC(=O)Nc4cnn(C(C)C)c4)cc3)c2cc1OC`, for which the cell viability stood at 29.8 ± 2.1%.
In the case of `c1cc(-c2cnn3cc(-c4ccc(OCCN5CCCCC5)cc4)cnc23)ccn1` [Dorsomorphin dihydrochloride] it was 65.7 ± 3.6%; in that of `C#Cc1cccc(Nc2ncnc3cc4c(cc23)OCCOCCOCCO4)c1` [Icotinib], 97.5 ± 5.9%.
In the case of `FC(F)c1nc2ccccc2n1-c1nc(N2CCOCC2)nc(N2CCOCC2)n1` it was 122 ± 12%.
Turning to `Fc1ccc2[nH]ccc2c1-c1nc(N2CCOCC2)c2sc(CN3CCN(CC4CC4)CC3)cc2n1`, the cell viability is 119 ± 7.6%.
As for `O=c1cc(N2CCOCC2)oc2c(-c3ccccc3)cccc12`, the figure is 104 ± 16%.
In the case of `NC(=O)c1ccc(N(C(N)=O)c2c(F)cccc2F)nc1-c1ccc(F)cc1F` it was 98.7 ± 8.1%; in that of `COc1cc(OC)c(/C=C/S(=O)(=O)Cc2ccc(OC)c(NCC(=O)O)c2)c(OC)c1`, 124 ± 8.1%; in that of `COc1ccc(S(=O)(=O)N(CCO)c2ccccc2CN(C)C/C=C/c2ccc(Cl)cc2)cc1` [KN-93 Phosphate], 101 ± 5.2%.
In the case of `Nc1nc(O)c2ncn(CCC(CO)CO)c2n1` [Penciclovir] it was 104 ± 2.1%; in that of `C#Cc1cccc(Nc2ncnc3cc(OCCOC)c(OCCOC)cc23)c1` [Erlotinib hydrochloride], 121 ± 20%; in that of `O=C1Nc2cc(Br)ccc2/C1=C1/Nc2ccccc2/C1=N\O`, 91.4 ± 8.7%.
As for `CN1CCN(Cc2ccc(-c3cnc4[nH]cc(-c5ccc6[nH]ccc6c5)c4c3)cc2)CC1`, the cell viability was found to be 121 ± 31%.
As for `CC(C)(C)NS(=O)(=O)c1cncc(-c2cc(F)c3nc(N)nn3c2)c1`, the cell viability is 105 ± 1.1%.
As for `Cc1c(F)cc(C(=O)NC2CC2)cc1-c1ccc(C(=O)NCC(C)(C)C)cn1`, the figure is 118 ± 20%.
As for `O=C(NCCCNc1nc(Nc2cccc(NC(=O)N3CCCC3)c2)ncc1I)c1cccs1`, the figure is 97.5 ± 5.3%.
As for `O=C(NOCC1CC1)c1ccc(F)c(F)c1Nc1ccc(I)cc1Cl`, the figure is 95.7 ± 9.2%.
As for `Cc1ccc(S(=O)(=O)/C=C/C#N)cc1`, the cell viability is 98.8 ± 3.1%.
In the case of `NC(=O)c1ccc2nc(-c3ccc(Oc4ccc(Cl)cc4)cc3)[nH]c2c1` it was 114 ± 6.3%.
Take `Cc1c(NC(=O)OC[C@@H]2COCCN2)cn2ncnc(Nc3ccc4c(cnn4Cc4cccc(F)c4)c3)c12`: the cell viability worked out at 112 ± 11%.
Take `CN1CCN(c2nc(C3=C(c4c[nH]c5ccccc45)C(=O)NC3=O)c3ccccc3n2)CC1` [Sotrastaurin]: the cell viability stood at 109 ± 11%.
In the case of `CO[C@@H]1[C@H](N(C)C(=O)c2ccccc2)C[C@H]2O[C@]1(C)n1c3ccccc3c3c4c(c5c6ccccc6n2c5c31)C(=O)NC4` it was 87.82 ± 0.66%; in that of `O.O.O.O.O=C([O-])CC(O)(CC(=O)[O-])C(=O)[O-].[Li+].[Li+].[Li+]` [Lithium citrate tribasic tetrahydrate], 114 ± 1.7%.
